# Results as given in PubChem BioAssay AID434970 (Sanford-Burnham Center for Chemical Genomics, 2010).
# Among all 11,000 compounds or so, about 310 (2.8%) were called active. Cut-off read from the data, not from the text of the source: active = activity change below about -85%; inactive = the rest. The sample as a whole holds a higher share of actives than the screen did.
# Tested on: intestinal alkaline phosphatase [Mus musculus]
# Experiment: activators of mouse IAP, confirmation, biochemical, luminescence, single concentration (AID 434970)
# Conditions: purified mouse IAP, CDP-Star luminescence, 30 min, at 10 µM; activation factor: measured here: IAP activation factor, stronger effect = higher value; activity change, negative = activation: stronger effect = lower value
SMILES,activation factor,"activity change, negative = activation"
CN1CCN(Cc2cc(C(C)(C)C)c(O)c(C(C)(C)C)c2)CC1,0.944,5.6% (inactive)
Clc1ccc(C(c2ccc(Cl)cc2)n2cc[n+](CC(OCc3ccc(Cl)cc3Cl)c3ccc(Cl)cc3Cl)c2)cc1 (stereo not given),31,-3000% (active)
Cc1ccc(CN2C3CCCC2CC(NC(=O)Nc2cccc(F)c2)C3)cc1 (stereo not given),4.48,-348% (active)
COc1ccc(-n2c(=O)[nH]c3ccccc3c2=O)c(OC)c1,1.08,-7.55% (inactive)
CC(CO)(CO)N=Cc1c(O)n(-c2cccc3ccccc23)c(=O)[nH]c1=O,1.12,-12.2% (inactive)
CC1(C)CSC(Nc2ccc(F)c(Cl)c2)=N1,0.924,7.6% (inactive)
O=C(Cc1ccccc1)Oc1ccccc1N1C(=O)CCC1=O,1.07,-7.1% (inactive)
CSc1ccc(C(=O)C(C)(C)N2CCOCC2)cc1,0.965,3.5% (inactive)
Cc1cc(NC(=O)COC(=O)c2c(C)nn(Cc3ccccc3)c2Cl)no1,0.971,2.9% (inactive)
CCOC(=O)c1c(-n2c(C)cc(C=C3C(=O)NC(=S)NC3=O)c2C)sc2c1CCCC2,0.649,35.1% (inactive)
Cc1cc(C)cc(NC(=S)NC2CC3CCCC(C2)N3Cc2cccs2)c1 (stereo not given),2.5,-150% (active)
COc1ccc(P2(=O)Nc3ccccc3N2)cc1,0.951,4.95% (inactive)
CCOC(=O)c1ccc(N2C(=O)CC(N3CC=C(c4ccc(F)cc4)CC3)C2=O)cc1 (stereo not given),0.996,0.45% (inactive)
O=[N+]([O-])c1cc(S(=O)(=O)c2ccc(O)c([N+](=O)[O-])c2)ccc1O,0.471,52.9% (inactive)
O=C(Cn1cnc2ccccc2c1=O)NCCC(=O)N1CCC2(CC1)OCCO2,1.09,-9.25% (inactive)
CCc1ccc(N2C(=O)NC(=O)C(Cc3ccc(OC)cc3OC)C2=O)cc1 (stereo not given),1.06,-5.6% (inactive)
CCOc1ccc2nc(N3CCC(C(=O)N4CCC5(CC4)OCCO5)CC3)sc2c1,0.97,3% (inactive)
Cc1nc2cc(F)ccc2n1C1CCN(Cc2nnnn2CCc2ccccc2)CC1,1.13,-13.2% (inactive)
CCOP(=O)(C(NC(=O)c1ccccc1Cl)=C(Cl)Cl)c1ccccc1 (stereo not given),1.07,-6.55% (inactive)
Cc1ccc(CN2C3CCCC2CC(NC(=S)NCc2ccccc2)C3)cc1 (stereo not given),2.88,-188% (active)
